Out of some 1,200 compounds screened, about 250 (21%) were called active. Only a sample is shown. A number with no mark means an inactive call. No stated cut-off is given here; in the data, active means inhibition above about 20%; inactive means the rest.

This experiment deals with Neuropeptide Y receptor type 1 (Homo sapiens) (UniProt P25929). The experiment can be described thus: blockers of human NPY-Y1 signalling – HEK293-CNG cells, membrane potential fluorescence, triplicate, confirmation (AID 1254).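 Further: 0% = vehicle with agonist plus stimulus and 100% = stimulus alone without agonist.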 The settings on record: cAMP, at 3.6 µM, hits give high values, NPY challenge against isoproterenol-raised cAMP.
Chain of Neuropeptide Y receptor type 1 (Homo sapiens) (P25929 whole entry, looked up): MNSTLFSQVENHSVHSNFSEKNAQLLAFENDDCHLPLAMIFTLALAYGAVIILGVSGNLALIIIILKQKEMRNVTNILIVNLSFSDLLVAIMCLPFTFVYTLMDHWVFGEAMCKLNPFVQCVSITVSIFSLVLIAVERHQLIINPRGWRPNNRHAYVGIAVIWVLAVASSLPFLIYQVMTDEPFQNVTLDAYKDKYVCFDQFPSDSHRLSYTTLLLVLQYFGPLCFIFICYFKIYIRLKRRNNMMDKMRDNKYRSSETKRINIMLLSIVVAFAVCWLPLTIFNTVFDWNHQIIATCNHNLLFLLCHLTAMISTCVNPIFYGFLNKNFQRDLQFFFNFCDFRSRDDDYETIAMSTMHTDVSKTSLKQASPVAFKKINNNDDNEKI
Usually inhibition stands for the drop in the measured response relative to a control, in per cent. Turning to `NC(N)=N/N=C/c1ccc(OCc2ccc(Cl)cc2Cl)cc1`, the inhibition is 11.7%.
For `Cc1ccc(/C=N/NC(=O)COc2ccccc2-c2ccccc2)cc1` the value was 11.6%.
As for `CN(C)CCCCCN(C)Cc1cc2ccccc2o1`, the inhibition was 9.51%.
Regarding `COc1cc2c(C(=O)N3CCN(C)CC3)c(CSc3ccccc3)n(C)c2cc1Br`, the inhibition was 20.6% (active).
In the case of `COc1ccc(C(=O)CSc2nnc(COc3ccccc3)n2Cc2ccco2)cc1` it was 5.39%; in that of `CCCCCCCCn1c2c(c(=N)c3c1CCC3)CCCC2`, 64.7% (active); in that of `CCCCc1c(O)nc2n(c1=O)CCS2`, 1.41%.
In the case of `CCCCn1nc(C(=O)N2CCc3ccccc32)c2ccccc2c1=O` it was 3.55%; in that of `Cc1ccc(SCCC(=O)OCC(=O)Nc2ncc(Cl)cc2Cl)cc1`, 5.19%.
Regarding `CCCSc1nc(NCc2ccco2)c2c3c(sc2n1)COC(C)(CC)C3` (configuration not stated), the inhibition was 10.4%.
For `CC(C)Cn1cnc2c1c(=O)n(CC(O)c1ccccc1)c(=O)n2CC(C)C` (configuration not stated), the inhibition was -1.75%.
As for `Fc1ccc(-c2nnc(CSc3nnc(-c4ccc5c(c4)OCO5)o3)o2)cc1`, the inhibition is 10.1%.
For the compound `OCC1(CCc2ccccc2)CCN(Cc2ccc3nsnc3c2)CC1`, the inhibition is 9.69%.
Turning to `CCOC(=O)c1nn(-c2cccc(C)c2)cc1C(=O)c1ccccc1`, the inhibition was 5.58%.
As for `CCOC1CCCCC1NS(=O)(=O)c1ccc(Cl)cc1` (configuration not stated), the inhibition is -0.15%.
For `Cc1ccccc1Nc1scc(-c2ccc(Br)cc2)[n+]1-c1ccccc1C`, the inhibition was 18.4%.
In the case of `O=C(CSc1nnnn1C1CCCC1)Nc1ccc2c(c1)OCCO2` it was 10.8%; in that of `CCCOC(=O)c1[nH]c2c(c1C)C(=O)CC(c1cccs1)C2` (configuration not stated), 7.07%; in that of `C/C(=N\NC(=S)NCc1ccccc1)c1ccc(Cl)cc1`, 4.98%.
As to `CC(=O)OC(C)C[N+](C)(C)C` (configuration not stated), the inhibition is 15.3%.
Take `CC(Nc1nc(N2CCN(CCO)CC2)nc2ccccc12)c1ccccc1` (configuration not stated): the inhibition is 4.06%.
For the compound `OC(COCCC12CC3CC(CC(C3)C1)C2)CN1CCCCC1` (configuration not stated), the inhibition was 3.08%.
For the compound `CCCCCCC(=O)Nc1nc(C)c(-c2csc(Nc3cccc(OC)c3)n2)s1`, the inhibition was 17.8%.
Turning to `Cc1nc(-c2ccccc2)sc1C(=O)/C=C/c1ccccc1`, the inhibition was 7.83%.
As to `CCCC(=O)Nc1nc2ccc(NC(=O)c3c(F)c(F)c(OC)c(F)c3F)cc2s1`, the inhibition was 6.69%.
Regarding `O=C(c1cc(-c2ccc(O)cc2)on1)N1CCCc2ccccc21`, the inhibition was 2.54%.
Take `Cc1ccc(C(=O)N/C(=C/c2ccc(-c3cccc([N+](=O)[O-])c3)o2)C(=O)NCCCN(C)C)cc1`: the inhibition is 9.75%.
In the case of `Cc1ccc(-c2cc(C(=O)N3CCc4ccccc4C3)no2)cc1` it was 10.9%; in that of `Cc1cc(C(C)(C)C)oc1C(=O)N(CC(=O)NC1CCCC1)Cc1ccc(Cl)cc1`, 25.8% (active); in that of `Cc1ccc(Cn2c(NC(=O)c3ccco3)nc3ccccc32)cc1`, 17.4%.
For the compound `COC(=O)C1=C(Nc2ccc(C)cc2)C=C(C)C(C(=O)OC)C1c1ccc(F)cc1` (configuration not stated), the inhibition was 19%.
Consider `Cc1cc(C)c2[nH]c(=O)c(CN(Cc3ccccc3)C(=S)NCCCN(C)C)cc2c1`, for which the inhibition was 15.2%.
As to `CCN1CCN(CCNC(=O)c2ccc(/C=C3/Sc4ccccc4N(Cc4cccc(C)c4)C3=O)cc2)CC1`, the inhibition was 14.5%.
Turning to `Cc1ccc(N2C(=O)C3N=NN(CC(=O)N4N=C(c5cccc6ccccc56)CC4c4ccccc4)C3C2=O)cc1` (configuration not stated), the inhibition is 0.57%.
For the compound `O=C(NCCc1ccc2c(c1)OCCO2)c1cc2ccccc2o1`, the inhibition was 13.2%.
In the case of `COC(=O)c1ccc(COC(=O)c2c(C)nn(Cc3ccccc3Cl)c2Cl)o1` it was 7.48%.
Take `O=C(CN1CCN(c2ncc(C(F)(F)F)cc2Cl)CC1)Nc1ccc2c(c1)OCO2`: the inhibition was 12.4%.
In the case of `O=S(=O)(O)c1nc2ccccc2n1Cc1ccc(Cl)cc1`, the inhibition is 5.94%.
For the compound `Cc1ccc(C(=O)C[n+]2cc(-c3ccccc3)n3c2CCCCC3)cc1`, the inhibition was 22.1% (active).
For `CC(=O)N1CC(C)c2scc(C)[n+]2-c2ccccc21` (configuration not stated) the value was -0.57%.
Regarding `Clc1ccccc1-c1cc(COc2ccc3ccccc3c2)no1`, the inhibition was 13.6%.
Take `COc1ccc(C(c2nnnn2C2CCCCC2)N2CCN(c3ccccc3F)CC2)cc1` (configuration not stated): the inhibition is 15%.

Values taken from PubChem BioAssay AID1254 (The Scripps Research Institute Molecular Screening Center, 2008).
